# Results from the supplement of paper PMC11219838.
# Tested on: Caenorhabditis elegans L1 (N2)
# Assay: survival and reproduction score of C. elegans L1 (0: 0-10 living worms, 1: 11-20, 2: 21-50, 3: >50, 4: overgrown) (score 0-4); higher = more worms, less nematicidal, active = 1 or less; extreme values may be limits of the assay
# Details: 60 µM; 6 days; temperature: 20 °C
# Method in brief: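 Each 96-well well received about 20 synchronized N2 L1 worms of C. elegans, E. coli HB101 and liquid NGM, plus compound pinned to 60 µM final (0.6% v/v DMSO). Sealed plates were incubated with shaking at 200 rpm, 20 °C, for 6 days. Survival and reproduction were rated under a dissection microscope as an ordinal score of living worms per well, averaged across biological replicates. The scale spanned 0 (0–10 worms) to 4 (overgrown, starved), and there were two replicates.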
row,Structure (SMILES),survival and reproduction score
1,COc1ccc(-c2noc(-c3ccc(C)c(Cl)c3)n2)cc1,4 (inactive)
2,CC1CCN(C(=O)CSc2nnc(-c3cc4ccccc4o3)o2)CC1,4 (inactive)
3,COc1cccc(NC(=O)CSc2nnc(-c3ccc(C)cc3)o2)c1,4 (inactive)
4,CC(C)(C)C(=O)CSc1nnc(-c2ccc(Cl)cc2Cl)o1,4 (inactive)
5,CCc1ccc(NC(=O)CSc2nnc(-c3ccco3)o2)cc1,4 (inactive)
6,COc1ccc(-c2nnc(SCC(=O)N(C)c3ccccc3)o2)cc1,4 (inactive)
7,Cc1cc(NC(=O)CSc2nnc(-c3ccc(Cl)cc3Cl)o2)no1,4 (inactive)
8,Brc1ccc(-c2noc(-c3cccs3)n2)o1,0 (active)
9,Cc1ccc(C(=O)CSc2nnc(-c3ccccc3)o2)cc1,4 (inactive)
10,FC(F)(F)c1cccc(-c2noc(-c3cccnc3)n2)c1,1 (active)
11,Cc1cccc(-c2noc(-c3ccccc3Cl)n2)c1,4 (inactive)
12,COc1ccccc1-c1nc(-c2ccc(Cl)cc2)no1,4 (inactive)
13,COc1nc(C)ccc1-c1noc(-c2ccc(Cl)cc2)n1,4 (inactive)
14,Cc1ccc(-c2nc(-c3ccccc3)no2)cc1Cl,3 (inactive)
15,CCc1nnc(NC(=O)CSc2nnc(-c3ccc(Cl)cc3Cl)o2)s1,4 (inactive)
16,Clc1ccccc1OCc1nc(-c2ccc(Br)cc2)no1,4 (inactive)
17,Cc1ccccc1CSc1nnc(-c2ccccc2)o1,4 (inactive)
18,Cc1ccc(NC(=O)CSc2nnc(-c3ccco3)o2)cc1Cl,4 (inactive)
19,COc1cccc(-c2noc(-c3ccc(Cl)cc3)n2)c1,3 (inactive)
20,COc1ccc(OCc2nc(-c3cccc(Br)c3)no2)cc1,4 (inactive)

row,Structure (SMILES),survival and reproduction score
1,COc1nc(C)ccc1-c1noc(-c2ccccc2C)n1,4 (inactive)
2,COc1ccc(-c2noc(CSc3nc(C)cc(C)n3)n2)cc1,4 (inactive)
3,CCOc1nc(-c2ccc(C)cc2)ccc1-c1noc(-c2ccncc2)n1,4 (inactive)
4,COc1cccc(-c2noc(COc3cc(C)ccc3C)n2)c1,4 (inactive)
5,c1ccc2cc(-c3nc(-c4ccncc4)no3)ccc2c1,0 (active)
6,Fc1ccc(-c2nc(-c3ccc(Cl)cc3)no2)cc1,4 (inactive)
7,N#Cc1ccccc1NC(=O)CSc1nnc(-c2ccccc2)o1,4 (inactive)
8,O=C(Nc1ccc(-c2noc(-c3ccccn3)n2)cc1)c1cccc(Cl)c1,4 (inactive)
9,COc1ccc(-c2nnc(SCc3ccc(C#N)cc3)o2)cc1,4 (inactive)
10,COc1ccc(-c2nnc(SCC(=O)Nc3ccccc3F)o2)cc1,4 (inactive)
11,Cc1ccc(-c2nc(-c3ccncc3)no2)cc1Cl,0 (active)
12,O=C(Nc1ccccc1-c1nc(-c2ccncc2)no1)c1cccc(Cl)c1,4 (inactive)
13,COc1nc(-c2ccccc2)ccc1-c1noc(-c2ccccc2Cl)n1,4 (inactive)
14,Brc1ccc(CSc2nnc(-c3cccnc3)o2)cc1,4 (inactive)
15,Ic1ccc(-c2nc(-c3cccnc3)no2)cc1,0 (active)
16,CCCCC(=O)Nc1ccccc1-c1nc(-c2ccncc2)no1,4 (inactive)
17,O=C(CSc1nnc(-c2cccc(Br)c2)o1)c1ccc2c(c1)CCCC2,4 (inactive)
18,COc1ccc(-c2noc(-c3ccc(Br)cc3)n2)cc1,0 (active)
19,CNC(=O)c1ccccc1-c1nc(-c2ccc(F)cc2)no1,4 (inactive)
